Rango release inh – prevents RanGTP from dissociating the Rango-importin beta complex. O95149+P62826. Biochemical FRET Rango-importin beta, RanGTP-induced dissociation. Potency, µM (series often up to 46.1 µM), for the others: at the top dose activity change, negative = inhibition. 340,000 tested, 0.071% active; calls by dose curve; further: potency means the concentration at half of the fitted maximal effect; % of control where 0% means no effect; nearly all actives have a fitted effect of over 45% in size
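Rango/importin beta premix (0.1/0.25 uM final), PBS + 1 mM DTT + 0.02% Tween-20 + 0.1% BSA; cpd 5 min RT; FRET pre-read; + RanGTP-RCC1 (0.6 uM Ran, 2 mM GTP, 0.2 uM RCC1); 45 min RT; FRET post-read, ex 430, em 486/530 nm.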
PLK1 PBD inh – PLK1 (human) polo-box domain binding inhibition. P53350. Plk1 PBD binding of FITC phosphopeptide, fluorescence polarization. Potency, µM, inactives show max response, negative = inhibition, hits mostly inhibitors. 360,000 tested, 2.8% active; further: potency means the concentration at half of the fitted maximal effect; series mostly up to about 57 µM; on the % scale 0 is the no-effect control and ±100 the full control effect; nearly all actives have a fitted effect of over 65% in size
GCN5L2 inh – inhibitors of human GCN5L2 histone acetyltransferase; GCN5L2 HAT assay, ThioGlo1 CoA-SH fluorescence; Potency, µM (highest dose often 58.9 µM), without a hit: at the highest dose activity change, negative = inhibition, most hits filed as inhibitors; 390,000 tested, 0.21% active; AID 504327; further: potency means the concentration at half of the fitted maximal effect; on the % scale 0 is the no-effect control and ±100 the full control effect
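GCN5L2 (20 nM) in 50mM HEPES pH 7.5, 0.1mM EDTA, 0.01% Tween-20 preincubated 15 min with compounds at room temperature. Reaction started with H3(1-25) 75uM, acetyl-CoA 70uM, ThioGlo1 50uM; CoA-thiol fluorescence (Ex340/Em540) read at 0 and 20 min.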
PI5P4K alpha inh – blocks human PI5P4K alpha kinase activity. P48426. PI5P4Kalpha enzyme, ADP-Glo luminescence, 60 min; hits give low values. max response, %. 330,000 tested, 1.2% active. AID 652105; active means max response of -50% or lower; inconclusive means between -30% and -50%; inactive means -30% or higher; further: value at the top dose of about 77 µM; on the % scale 0 is the no-effect control and ±100 the full control effect
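qHTS, 1536-well: enzyme/substrate mix, compound by pin tool, 5 microM ATP final; RT 60 min; ADP-Glo reagents 1 (45 min) then 2 (30 min); luminescence.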
Rango complex inh – Rango-importin beta binding inhibition | Rango CFP/YFP FRET sensor + importin beta, 45 min | Q14974 | 340,000 tested, 0.031% active | Potency, µM (highest dose often 92.2 µM), for the others: at the highest dose inhibition of complex formation | AID 540263; calls by dose curve;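 further: potency means the concentration at half of the fitted maximal effect; 0% = DMSO wells and 100% = buffer wells lacking importin beta; nearly all actives have a fitted effect of over 15% in size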
Target sequence (Q14974 whole entry, looked up): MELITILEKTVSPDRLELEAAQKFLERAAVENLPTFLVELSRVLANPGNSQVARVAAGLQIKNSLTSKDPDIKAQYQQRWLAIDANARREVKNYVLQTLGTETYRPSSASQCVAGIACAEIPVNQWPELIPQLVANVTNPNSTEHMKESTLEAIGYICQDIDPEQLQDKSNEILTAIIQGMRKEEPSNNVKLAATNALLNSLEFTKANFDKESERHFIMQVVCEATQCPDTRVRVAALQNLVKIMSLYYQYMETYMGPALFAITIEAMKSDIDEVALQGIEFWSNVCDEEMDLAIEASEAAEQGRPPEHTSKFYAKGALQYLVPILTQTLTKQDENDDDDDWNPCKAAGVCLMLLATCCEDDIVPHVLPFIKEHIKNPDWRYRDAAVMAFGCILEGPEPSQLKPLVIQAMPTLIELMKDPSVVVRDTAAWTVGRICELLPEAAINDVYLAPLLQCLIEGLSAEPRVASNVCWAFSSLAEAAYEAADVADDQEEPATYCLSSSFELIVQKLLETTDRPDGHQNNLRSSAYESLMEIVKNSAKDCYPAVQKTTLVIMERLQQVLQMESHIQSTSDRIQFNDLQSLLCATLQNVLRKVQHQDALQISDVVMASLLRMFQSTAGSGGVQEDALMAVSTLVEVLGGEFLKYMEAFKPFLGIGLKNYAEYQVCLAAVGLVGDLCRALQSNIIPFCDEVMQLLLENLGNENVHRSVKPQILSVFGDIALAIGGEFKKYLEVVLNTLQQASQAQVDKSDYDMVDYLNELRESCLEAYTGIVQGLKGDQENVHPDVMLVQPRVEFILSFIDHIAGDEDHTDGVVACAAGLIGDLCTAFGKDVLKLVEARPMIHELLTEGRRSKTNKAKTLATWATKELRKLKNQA
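FRET biosensor Rango (snurportin 1 IBB between N-terminal EYFP and C-terminal Cerulean), 50 nM in PBS/1 mM DTT/0.02% Tween-20/0.1% BSA, preincubated 5 min RT with compound; 0.125 microM importin beta added, 45 min RT, CFP/YFP FRET ratio read.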
VDR inhibitor – vitamin D3 receptor (human) inhibition; P11473; Potency, µM, for inactives: max response, negative = inhibition, actives largely listed as inhibitors; AID 504847; 400,000 tested, 0.93% active; VDR-SRC2-3 peptide fluorescence polarization, 2 h; further: potency means the concentration at half of the fitted maximal effect; on the % scale 0 is the no-effect control and ±100 the full control effect
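FP read-out; VDR + SRC2-3 coactivator peptide; 23 nl compound by pintool; 2 h RT incubation; reagents held at 4 deg C, protected from light.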
An asterisk follows results filed as active; ? = inconclusive; · = no result shown; ! = not active in a repeat; [ ] = dose if it differs, or a comment. Compounds with a hit are over-represented: about 3.6% of the library has one in this group of screens. Unless noted, the call rests on the fitted dose curve; in most records, active means well fitted curve in the direction sought with a large enough effect; inconclusive means small, poorly fitted or top-dose-only effect, or another doubt; inactive means no such curve, though single readings can be large; an effect the other way counts as inactive or inconclusive.

SMILES	Rango release inh	PLK1 PBD inh	GCN5L2 inh	PI5P4K alpha inh	Rango complex inh	VDR inhibitor
CCS(=O)(=O)Nc1ccc(C2=NN(C(=O)c3ccco3)C(c3ccc(Cl)o3)C2)cc1 (stereo not given)	22%	-13%	-1%	-22	?	?
Cc1cc(O)c2c(c1)C(=O)C13C(=C2O)C(=O)[C@H]2[C@@H](O)[C@@H]1[C@H]1[C@H](O)[C@@H]3C(=O)C3=C(O)c4c(O)cc(C)cc4C(=O)C312 (stereo not given in full)	?	-14%	-9%	-53*	?	-10%
Cc1cc(=O)oc2cc3c(cc12)CCCN3	?	-4%	22µM*	-1	?	-14%
Cc1ccc(N2C(=O)/C(=C/c3ccc(CN(CCC#N)S(C)(=O)=O)o3)C(=O)NC2=S)cc1	?	6µM*	-29%	-71*	?	?
C[C@H]1CC[C@@H]2[C@@H](C)[C@H]3[C@H](C[C@H]4[C@@H]5CC=C6CC(O[C@@H]7O[C@H](CO)[C@H](O)[C@H](O[C@@H]8O[C@H](CO)[C@@H](O)[C@H](O)[C@H]8O)[C@H]7O[C@H]7O[C@@H](C)[C@H](O)[C@@H](O)[C@H]7O)CC[C@]6(C)[C@H]5CC[C@]34C)N2C1 (stereo not given in full)	·	·	4%	·	·	?
Cc1cc(OCC(=O)NCc2cccnc2)c2c3c(c(=O)oc2c1)CCCC3	-5%	-1%	-2%	9	0%	-18%
NS(=O)(=O)c1ccc(CNC(=O)COc2ccc3c4c(c(=O)oc3c2)CCCC4)cc1	4%	24µM*	-14%	-14	2%	-23%
C/C(=C(/CCOC(=O)C(C)C)SS/C(CCOC(=O)C(C)C)=C(\C)N(C=O)Cc1cnc(C)nc1N)N(C=O)Cc1cnc(C)nc1N	·	·	-1%	·	·	16µM*
COc1ccc(C[C@H]2NC[C@H](O)[C@@H]2OC(C)=O)cc1	·	·	-5%	·	·	35µM*
CN1C(=O)C(=Cc2cccnc2)C(=O)N(C)C1=O	-9%	17µM*	-10%	-19	-1%	?
C[C@H](NC(=O)[C@@H](N)Cc1ccc(O)cc1)C(=O)N[C@@H](Cc1ccccc1)C(=O)NCC(=O)N[C@@H](Cc1ccc(O)cc1)C(=O)N1CCC[C@H]1C(=O)N[C@@H](CO)C(N)=O	·	·	7%	·	·	2%
C=CCN1CCC23c4c5ccc(O)c4OC2/C(=N/N=C2\CCC4(O)C6Cc7ccc(O)c8c7C4(CCN6CC=C)C2O8)CCC3(O)C1C5 (stereo not given)	·	·	-10%	·	·	-12%
CC1(C)C(O)CC(O)[C@]2(C)C1CC(=O)[C@]1(C)C2CC[C@@]2(C)C(c3ccoc3)OC(=O)C3OC321 (stereo not given in full)	·	·	-2%	·	·	1%
O=C1NC(=O)N(c2ccccc2)C(=O)/C1=C\c1ccc2c3c(cccc13)CC2	·	·	-2%	·	·	·
Cc1cc(/C=C2\C(=O)NC(=O)N(c3cccc(F)c3)C2=O)c(C)n1-c1cc(C(=O)O)cc(C(=O)O)c1	2%	?	-16%	-81*	-1%	9%
C=CCN1C(=O)NC(=O)/C(=C/c2cc3c4c(c2)CCCN4CCC3)C1=O	-15%	?	-30%	?	?	46%
O=C1c2ccccc2C(=O)c2ccccc21	·	·	3%	·	·	5%
CCOc1ccc2nc(NC(=O)c3cccn(Cc4ccccc4C)c3=O)sc2c1	·	·	-5%	·	·	2%
CC(C)=CCCC1(C)C=Cc2c(O)c3c(c(CC=C(C)C)c2O1)OC12C(=CC4CC1C(C)(C)OC2(C/C=C(/C)C(=O)O)C4O)C3=O (stereo not given)	·	·	13µM*	·	·	2.8µM*
CCCC(C)c1nnc(NC(=O)CCS(=O)(=O)c2ccccc2)s1 (stereo not given)	-5%	4.7µM*	-3%	-22	2%	25µM*
C=CCN1CCc2cccc3c2[C@H]1Cc1ccc(O)c(O)c1-3	-1%	38µM*	?	-11	-3%	10µM*!
COc1ccccc1N1C(=O)NC(=O)C(CCc2ccncc2)(CCc2ccncc2)C1=O	-5%	1%	0%	·	-4%	4%
CC(=O)C1=C(O)[C@@H]2[C@@H]3c4c[nH]c5cccc(c45)C[C@@H]3C(C)(C)N2C1=O	·	·	-6%	·	·	?
COc1ccc(C[C@H]2c3cc(OC)c(OC)cc3CCN2C)cc1OC	·	·	8.9µM*	·	·	0%
CCOc1cc(OP(=S)(OC)OC)nc(CC)n1	·	·	-14%	·	·	22µM*
SMILES	Rango release inh	PLK1 PBD inh	GCN5L2 inh	PI5P4K alpha inh	Rango complex inh	VDR inhibitor
Cc1cccc(N2C(=O)NC(=O)/C(=C/c3ccc(N4CCOCC4)cc3)C2=O)c1	-21%	12µM*	-3%	-24	?	-13%
CN(C(=O)Cc1ccc(Cl)c(Cl)c1)[C@H](CN1CCCC1)c1ccccc1	·	·	7%	·	·	?
CCCOC(=O)c1cc2c(cn1)[nH]c1ccccc12	·	·	-25%	·	·	-14%
CC[C@H](C)/C=C(C)/C=C/C1=CC2=C(Cl)C(=O)[C@](C)(OC(C)=O)C(=O)C2=CO1	?	1.1µM*	?	-104*	?	?
COc1ccccc1-n1c(O)c(/C=N/NC(=S)Nc2ccccc2)c(=O)[nH]c1=S	?	-23%	-6%	-61*	?	?
CC#C[C@]1(O)CC[C@H]2C3C=C(C)C4=CC(=O)C=C[C@]4(C)[C@H]3[C@@H](O)C[C@@]21C (stereo not given in full)	·	·	-16%	·	·	0%
Cc1cc(/C=C2\C(=O)NC(=O)N(c3ccc(Br)cc3)C2=O)c(C)n1-c1cc(C(=O)O)cc(C(=O)O)c1	-29%	12µM*	-4%	-77*	?	?
Cc1cc(Cc2c(O)[nH]c(=S)[nH]c2=O)ccc1OC(C)C	-6%	27µM*	?	?	0%	79µM*
CC(C)(C)NC[C@H](O)c1cc(Cl)c(N)c(Cl)c1	·	·	7%[21.4 µM]	·	·	-2%
CC(=O)OC1CC[C@@]2(C)C3CC(=O)[C@]4(C)C(C(C)=O)=CCC4C3CC[C@H]2C1 (stereo not given in full)	·	·	-8%	·	·	2µM*
C=C1C(O)C2OC3(CCC(/C=C/C(C)C4CC(C)=CC5(OC(CC(C)(O)C(=O)O)CCC5O)O4)O3)CCC2OC1C(O)CC(C)C1OC2(CCCCO2)CCC1C (stereo not given)	·	·	-1%[2.33 µM]	·	·	13%
Cc1cc(C)cc(N2C(=O)NC(=O)/C(=C\c3cccn3-c3ccc(Cl)cc3)C2=O)c1	1%	1.2µM*	18%	?	-1%	-1%
CC(C)(O)[C@@H]1C2OC(=O)[C@@H]1[C@]1(O)C[C@H]3O[C@]34C(=O)O[C@H]2[C@]14C (tested in a mixture with another compound)	·	·	-17%	·	·	?
COc1cc(/C=C/C(=O)c2c(O)n(CCc3ccccc3)c(=O)[nH]c2=O)ccc1O	?	-1%	-7%	-65*	?	45µM*
CC1(C)C(C(Cl)Cl)C2(Cl)C(Cl)C(Cl)C1(Cl)C2(Cl)Cl (stereo not given)	·	·	3%	·	·	-14%
S=c1[nH]c2cc(Br)cnc2[nH]1	0%	13µM*	?	?	2%	-6%

Source: PubChem BioAssay (National Center for Advancing Translational Sciences (NCATS))
